Bioassay records from PubChem BioAssay.
The list is not random: actives were taken first. Their share in the collection is about 7.7%.
Sm TGR inh = inhibitors of Schistosoma mansoni thioredoxin glutathione reductase; purified TGR, DTNB reduction, TNB absorbance 405 nm; Potency, µM (highest dose often 114 µM), for inactives: top-dose activity change, negative = inhibition, most hits filed as inhibitors; actives 3% (n = 360,000); AID 485364; also: potency is read from the fitted curve at half-maximal effect; nearly all actives have a fitted effect of over 60% in size
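TGR 20 nM + NADPH 100 uM (dispensed conc.), cpd preinc 15 min RT; start with NADPH (500 uM addition) then DTNB (15 mM addition). Kinetic TNB absorbance, 405 nm filter. Four-parameter Hill fit across titration.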
RE007 growth inh = less growth of the S. pombe RE007 Vpr strain. S. pombe RE007 Vpr strain, BacTiter-Glo ATP luminescence, 24 h. actives 0.21% (n = 360,000). Potency, µM (highest dose often 92.2 µM), for inactives: top-dose activity change, negative = less growth, actives largely listed as inhibitors; active = well fitted falling curve with a large enough effect; inconclusive = small, poorly fitted or top-dose-only effect; inactive = no such curve, though single readings can be large or run the other way; also: potency is read from the fitted curve at half-maximal effect; nearly all actives have a fitted effect of over 50% in size
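Fission yeast RE007 carrying one integrated HIV-1 vpr copy, seeded at OD 0.01 in PMG+AL medium with 23 nL pinned compound. Grown 24 h at 30 degrees; viability read by BacTiter-Glo luminescence after 5 min.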
HCMV inh = human cytomegalovirus inhibition. HFF cells, HCMV-luciferase reporter, 72 h; active compounds read low. activity change, negative = inhibition, % at 57.5 µM. actives 4.5% (n = 410,000); in the data active = activity change below about -60%; inconclusive = no clear call, values can overlap the other calls; inactive = above about -39%
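HFF cells seeded 16 h at 37C, treated with compounds, infected with luciferase-reporter HCMV at MOI 1 PFU/cell; luciferase read at 72 h post infection, normalized to buffer-only and Salinomycin controls.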
FBPA Giardia inh = blocks Giardia fructose-bisphosphate aldolase activity; actives 0.71% (n = 290,000); purified Giardia FBPA; AID 2451; A8B2U2; Potency, µM (doses to about 59.6 µM), for the others: at the highest dose activity, negative = inhibition, actives largely listed as inhibitors; also: potency is read from the fitted curve at half-maximal effect; nearly all actives have a fitted effect of over 55% in size
Target sequence (A8B2U2 whole entry, looked up): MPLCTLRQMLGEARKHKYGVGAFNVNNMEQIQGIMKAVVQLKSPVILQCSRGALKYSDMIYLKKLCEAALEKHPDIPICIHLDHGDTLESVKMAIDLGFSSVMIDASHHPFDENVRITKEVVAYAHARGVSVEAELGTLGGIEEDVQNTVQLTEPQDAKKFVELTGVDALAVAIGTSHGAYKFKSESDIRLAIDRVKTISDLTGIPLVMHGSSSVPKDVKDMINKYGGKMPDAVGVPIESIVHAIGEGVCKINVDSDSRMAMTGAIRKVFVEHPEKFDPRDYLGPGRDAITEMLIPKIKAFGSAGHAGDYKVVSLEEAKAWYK
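40 nM FBPA preincubated 10 min at RT with compound (up to 57.5 uM final), then substrate plus GAPDH/TPI/NAD/arsenate coupling and diaphorase/resazurin added. Fluorescence read after 20 min at RT, 525/598 nm.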
FMDV inh = blocks foot and mouth disease virus | FMDV antiviral cell-based qHTS | Potency, µM (series often up to 57.9 µM), without a hit: top-dose activity change, negative = inhibition, usual class: inhibitors | actives 1.2% (n = 410,000) | AID 1159524; calls by dose curve; tested in HEK293T cells; also: read-out not given here; potency is read from the fitted curve at half-maximal effect; nearly all actives have a fitted effect of over 45% in size
Tb PYK inh = T. brucei pyruvate kinase inhibition | Potency, µM (doses to about 76.8 µM), without a hit: at the top dose activity, negative = inhibition, most hits filed as inhibitors | AID 624173 | actives 0.12% (n = 410,000) | TbPYK enzyme, Kinase-Glo Plus ATP luminescence, 45 min; also: potency is read from the fitted curve at half-maximal effect; nearly all actives have a fitted effect of over 50% in size
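Glycolytic pyruvate kinase of T. brucei was incubated with substrate, test compound and 130 uM ADP for 45 minutes at room temperature. Luminescent Kinase-Glo Plus signal was measured after 10 minutes.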
Numbers without * were called inactive; ? = inconclusive; . = no result given; ! = not active in a repeat; [ ] = dose if it differs, or a comment. Unless noted, calls follow the shape of the dose curve; as a rule, active = well fitted curve in the direction sought with a large enough effect; inconclusive = small, poorly fitted or top-dose-only effect, or another doubt; inactive = no such curve, though single readings can be large; an effect the other way counts as inactive or inconclusive. % is scaled to controls: 0 for no effect and ±100 for the full control effect.

SMILES | Sm TGR inh | RE007 growth inh | HCMV inh | FBPA Giardia inh | FMDV inh | Tb PYK inh
CCOC(=O)c1c(NC(C)=O)c2c3c(sc2n1Cc1cccc(Cl)c1)CCCC3 | 7% | . | -84* | . | -4% | -2%
CC(=O)OC1C=C[C@]2(C)C(CC(OC(C)=O)[C@@]3(C)C4=CC(=O)OC(c5ccoc5)[C@]4(C)CCC23)C1(C)C (stereo not given in full) | . | . | . | 3% | 13% | .
CCCCC1(CO)C(=O)N(c2ccccc2)N(c2ccccc2)C1=O | -13% | 3% | -11 | -8% | -19% | -4%
Cc1ccc(/C=C/C(=O)NC2CCCCCCC2)o1 | 2.5µM* | -91% | -36 | -17% | 39% | 7.9µM*
Cc1ccc(SCC(=O)NCC2CCCO2)cc1 (stereo not given) | 1% | -2% | -93* | -1% | 16% | -7%
Cc1ccc(S(=O)(=O)N2CCN=C2SCc2ccc(Cl)c(Cl)c2)cc1 | -2% | -1% | 19 | -6% | -13% | -4%
CCOc1ccc(CNC(=O)c2cnc3sc(N4CCCCCC4)nn3c2=O)cc1OC | 2% | . | 10 | . | -14% | 2%
Cc1ccc(S(=O)(=O)Cc2cc(F)c([N+](=O)[O-])cc2[N+](=O)[O-])cc1 | 1.8µM* | ? | . | -5% | -41% | -2%
COc1ccc(C(=O)NCCS(=O)(=O)NCc2ccc(C)cc2)cc1 | -2% | 8% | -22 | . | 5% | 0%
CCCCOc1cccc(C(=O)Nc2ccc(NC(=O)c3cccs3)cc2)c1 | 13% | 6% | -89* | 1% | 13% | 0%
CCCCc1cc(=O)oc2cc(OCC(=O)N3CCOCC3)ccc12 | -2% | 5% | -81* | 7% | -5% | 1%
COc1ccc(-n2c(C)cc(C(=O)COc3ccc(C)nc3[N+](=O)[O-])c2C)cc1 | -30% | 33% | -90* | -12% | ? | 1%
CC(C)C(=O)Nc1ccc(N2CCCC2)c(Cl)c1 | -2% | -1% | 30 | 0% | 34% | -1%
CC(C)NC(=O)c1nn(C)c2c1CS(=O)(=O)c1ccccc1-2 | 4% | . | 2 | . | -12% | 0%
CCS(=O)(=O)N1CCC(C(=O)NCCCN2CCN(c3ccccc3F)CC2)CC1 | 10% | -9% | -20 | . | . | 0%
COC(=O)C1CCN(Cc2ccc3c(c2)CN(C(=O)C2Cc4ccccc4O2)CCO3)CC1 (stereo not given) | . | . | . | . | -12% | .
COc1cc(-c2coc3c(C(=O)NCc4ccc(N(C)C)cc4)cccc23)ccc1O | . | -18% | 26 | . | 33% | -7%
COc1ccccc1CCNC(=O)C(=O)NCC(c1cccnc1)N1CCN(c2ccccc2)CC1 (stereo not given) | -6% | . | -33 | . | ? | 0%
Cc1ccc(N=C2NC(=O)/C(=C\c3ccsc3)S2)c(C)c1 | 6% | -21% | -72* | -3% | 4% | -8%
Cc1cccc(-n2cnc3c(c2=O)c2nc4ccccc4nc2n3Cc2ccco2)c1 | 2.8µM* | -9% | 2 | -19% | -17% | -14%
COc1ccccc1Nc1c2c(nc3ccc(NC(=O)/C=C/c4cccc(OC)c4OC)cc13)CCCC2 | 0% | . | -99* | . | -27% | 0%
CCCCC1=CC2=C(c3ccco3)C(=O)C(C)(OC(=O)c3ccc(OC)cc3)C(=O)C2=CN1CCN1CCOCC1 (stereo not given) | 45µM* | -8% | . | ? | -26% | -9%
CNc1nc2cnc(Nc3ccc(F)cc3)cc2n1-c1cccc(C(F)(F)F)c1 | . | . | 4 | . | . | .
O=C(Nc1cccc(S(=O)(=O)c2cccc(NC(=O)c3ccco3)c2)c1)c1ccco1 | 1% | 19% | -69* | -4% | 35µM* | -4%
O=C(C1=C[C@@H](c2ccc3c(c2)OCO3)C[C@@H](OCCCCO)O1)N1CCOCC1 | 45µM* | 0% | -21 | -17% | -3% | -4%
SMILES | Sm TGR inh | RE007 growth inh | HCMV inh | FBPA Giardia inh | FMDV inh | Tb PYK inh
Cc1ccc(SCC2(O)CCN(S(=O)(=O)c3ccc(Cl)cc3)CC2)cc1 | 6% | -11% | 2 | 1% | ? | -2%
CN(C)CCCC(=O)c1ccc2c(c1)OCO2 | -30% | -8% | ? | -3% | -18% | -3%
COc1cc(NC(=O)c2cc3c(=O)n(Cc4ccco4)ccc3nc2C)cc(OC)c1OC | 9% | . | -28 | . | -11% | 2%
CCOc1ccc2[nH]c(=O)c(CN(Cc3ccc(F)cc3)C(=O)N3CCCC3)cc2c1 | -2% | -19% | -8 | -12% | ? | -6%
Cc1ccc(C)n1C1C(=O)N(Cc2ccc(C(F)(F)F)cc2)c2c(F)cccc21 (stereo not given) | . | . | -35 | . | . | .
CC(C)N(CCCNC(=O)Cn1c(=O)c2cccn2c2ccccc21)Cc1ccccc1 | ? | 3% | -1 | . | -1% | -10%
C/C(CC(=O)Nc1cc(C)ccn1)=N\NC(=O)c1cccc(C)c1O | 4% | ? | -98* | . | 51% | 1%
N=c1c2c(n(Cc3ccc(Cl)c(Cl)c3)c3c1CCC3)CCCC2 | 5% | -13% | -86* | 1% | ? | -4%
COc1ccc(NC(=O)Cn2c(=O)n(Cc3ccc4c(c3)OCO4)c(=O)c3ccc(C(=O)NC4CCCCC4)cc32)cc1 | 7% | . | 5 | . | -8% | 1%
O=S(=O)(c1ccc(Cl)cc1)N1CCN=C1SCc1cccnc1 | -5% | -6% | -75* | -13% | -2% | 0%
Cc1cc(C)c(CSc2nnc(C)n3c2cc2occc23)c(C)c1 | 2% | . | -9 | . | -4% | -7%
COc1ccc(O)c(C=Nc2cc(NC(C)=O)c(Cl)cc2Cl)c1 | -27% | . | -102* | -11% | 10% | -11%
O=S(=O)(NCCc1nnc2ccc(SCc3cccc(Cl)c3)nn12)c1ccccc1 | 5% | . | -18 | . | -9% | 0%
O=C(CN(c1cccc(C(F)(F)F)c1)S(=O)(=O)c1ccccc1)Nc1cccc(Cl)c1 | 14% | . | -66* | . | ? | -2%
COc1ccc(C2CC(=O)N(Cc3ccc(F)cc3)c3ccccc3S2)cc1 (stereo not given) | 2% | . | ? | . | ? | 2%
O=C(CCN1CCN(c2ccccc2F)CC1)Nc1ccc2c(c1)OCO2 | -24% | -2% | -23 | -2% | . | 3%
Cc1cccc2sc(NNC(=O)c3cc(-c4cccs4)nc4ccccc34)nc12 | -15% | -12% | -68* | 1% | ? | -22%
